What all share (details): mRNA level, 48 h; actives raise or lower the signal
Read-out in assay [1]: Lipoprotein lipase (LPL), LPL (gene 4023)
Put plainly: LTEA_HepaRG_LPL: Life Technologies and Expression Analysis (LTEA) Assay for Lipoprotein lipase (LPL) using HepaRG (AID 2283515). In short, it runs like this:
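Differentiated human HepaRG cells in serum-free induction medium were exposed in duplicate for 48 h to eight half-log concentrations (top 100 uM) in 0.5% DMSO. LPL mRNA was quantified by TaqMan qRT-PCR, normalized to ACTB, GAPDH and POLR2A.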

Read-out in assay [2]: matrix metalloproteinase-10 (MMP10), MMP10 (gene 4319)
In words: LTEA_HepaRG_MMP10: Life Technologies and Expression Analysis (LTEA) Assay for matrix metalloproteinase-10 (MMP10) using HepaRG (AID 2283517). The method, boiled down: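 HepaRG, collagen I, ~100,000 cells/well; serum-free induction medium; 48 h exposure, duplicate, 8-pt half-log to 100 uM, 0.5% DMSO. Readout: TaqMan qRT-PCR, normalized to ACTB/GAPDH/POLR2A; bidirectional fit vs DMSO.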

Read-out in another assay: MYC, MYC (gene 4609)
Put plainly: LTEA_HepaRG_MYC: Life Technologies and Expression Analysis (LTEA) Assay for MYC using HepaRG (AID 2283518). In short, it runs like this:
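qRT-PCR read-out of MYC transcript (Fluidigm TaqMan, housekeeping-normalized) after 48 h chemical exposure of HepaRG cells; eight concentrations, top 100 uM, half-log steps. Bidirectional curve fitting against 0.5% DMSO vehicle baseline.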

Read-out in assay [3]: Paternally Expressed 10 (PEG10), PEG10 (gene 23089)
Put plainly: LTEA_HepaRG_PEG10: Life Technologies and Expression Analysis (LTEA) Assay for Paternally Expressed 10 (PEG10) using HepaRG (AID 2283520). The method, boiled down: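 Differentiated HepaRG cells exposed 48 h in serum-free induction medium to eight half-log concentrations topping at 100 uM, 0.5% DMSO, in duplicate. PEG10 mRNA quantified by TaqMan qRT-PCR, normalized to ACTB, GAPDH and POLR2A; bidirectional fit versus DMSO.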

Read-out in assay [4]: Protein phosphatase 2A (PPP2R4), PTPA (gene 5524)
In words: LTEA_HepaRG_PPP2R4: Life Technologies and Expression Analysis (LTEA) Assay for Protein phosphatase 2A (PPP2R4) using HepaRG (AID 2283522). The method, boiled down:
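Differentiated human HepaRG cells in serum-free induction medium were exposed 48 h to 8 concentrations (top 100 µM, half-log steps, duplicate) in 0.5% DMSO. PPP2R4 mRNA was measured by TaqMan qRT-PCR, normalised to ACTB, GAPDH and POLR2A, and fitted bidirectionally versus DMSO.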

Read-out in assay [5]: Phosphatase and tensin (PTEN), PTEN (gene 5728)
In words: LTEA_HepaRG_PTEN: Life Technologies and Expression Analysis (LTEA) Assay for Phosphatase and tensin (PTEN) using HepaRG (AID 2283523). In short, it runs like this:
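Differentiated human HepaRG cells, plated 48 h then switched to serum-free induction medium, were exposed in duplicate for 48 h to eight half-log concentrations up to 100 uM in 0.5% DMSO. PTEN mRNA measured by TaqMan qRT-PCR, normalized to ACTB/GAPDH/POLR2A, bidirectional fit versus DMSO.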

Read-out in assay [6]: solute carrier (SLC22A1), SLC22A1 (gene 6580)
Put plainly: LTEA_HepaRG_SLC22A1: Life Technologies and Expression Analysis (LTEA) Assay for solute carrier (SLC22A1) using HepaRG (AID 2283524). In short, it runs like this: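 Human HepaRG cells were plated 48 h, switched to serum-free induction medium, then exposed in duplicate for 48 h to 8-point half-log series from 100 uM in 0.5% DMSO. SLC22A1 mRNA measured by qRT-PCR, normalized to ACTB/GAPDH/POLR2A, fitted bidirectionally versus DMSO.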

Read-out in assay [7]: Pyruvate Dehydrogenase Kinase 4 (PDK4), PDK4 (gene 5166)
Put plainly: LTEA_HepaRG_PDK4: Life Technologies and Expression Analysis (LTEA) Assay for Pyruvate Dehydrogenase Kinase 4 (PDK4) using HepaRG (AID 2283525). The method, boiled down: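 Differentiated human HepaRG cells, pre-cultured 48 h, were exposed in duplicate for 48 h in serum-free induction medium to eight half-log concentrations up to 100 uM in 0.5% DMSO. PDK4 mRNA was quantified by qRT-PCR, normalized to ACTB, GAPDH and POLR2A, bidirectional fitting versus DMSO.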

Read-out in assay [8]: NAD(P)H dehydrogenase [quinone] 1 (NQO1), NQO1 (gene 1728)
Put plainly: LTEA_HepaRG_NQO1: Life Technologies and Expression Analysis (LTEA) Assay for NAD(P)H dehydrogenase [quinone] 1 (NQO1) using HepaRG (AID 2283526). The method, boiled down: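 Differentiated human HepaRG cells in serum-free induction medium, dosed in duplicate for 48 h at 8 half-log concentrations up to 100 uM in 0.5% DMSO. NQO1 mRNA by qRT-PCR normalized to ACTB, GAPDH, POLR2A; bidirectional fit versus DMSO baseline.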

Read-out in assay [9]: Nuclear factor NF-kappa-B p105 subunit (Homo sapiens) (UniProt P19838)
In words: LTEA_HepaRG_NFKB1: Life Technologies and Expression Analysis (LTEA) Assay for Nuclear Factor Kappa B Subunit 1 (NFKB1) using HepaRG (AID 2283521).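 Further: TaqMan qRT-PCR transcript normalised to ACTB GAPDH and POLR2A housekeeping genes.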 Here is the method: LTEA_HepaRG is a cell based, multiplexed-readout assay that uses HepaRG, a human liver cell line, with measurements taken at 48 hours after chemical dosing on a 96-well plate.LTEA_HepaRG_NFKB1 is one of 102 assay component(s) measured in the LTEA HepaRG cell culture assay. It is a marker of Cell proliferation, survival, death.Data from the assay component LTEA_HepaRG_NFKB1 was analyzed into 1 endpoint. This assay endpoint, LTEA_HepaRG_NFKB1, was analyzed with bidirectional fitting relative to DMSO as the negative control and baseline of activity. Using a type of inducible reporter, measures of mRNA induction for gain or loss-of-signal activity can be used to understand regulation of transcription factor activity. To generalize the intended target to other relatable targets, this assay endpoint is annotated to the dna binding intended target family, where the subfamily is NF-kappa B.
A total of 1060 chemcials from the ToxCast library were tested in eight-point concentration-response experiments. Cell culture and cytotoxicity assays were conducted at Thermo Fisher Scientific's Custom Services facility (Madison, WI). A single lot of human HepaRG cells (Thermo Fisher Scientific, Frederick, MD) was used for the cell culture experiments. 96-well format collagen type I coated plates of human HepaRG cells were prepared using established methods. Briefly, cryopreserved HepaRG cells were thawed, plated at a density of approximately 100,000 cells/well in HepaRG Thaw, Plate, and General Purpose media (HPRG770, Thermo Fisher Scientific), and incubated for 48 hours. 0.5% DMSO was selected as vehicle control to balance the requisite need of DMSO in HepaRG cultures to maintain differentiation (for example, baseline metabolism, proportions of hepatocytes vs. cholangiocytes), while enabling further hepatic receptor pathway activation (for example, PXR and CAR) in response to chemical exposure. 48 hours after plating, the culture medium was replaced with HepaRG Serum-Free Incudtion Media. Cells were exposed to each test chemical in duplicate and maintained in CO2 incubators for another 48 hours. Chemical plates were thawed to room temperature and 200x concentrations of treatment groups were prepared. 8-point conentration-reponse curves were made with the highest exposure at 100 uM, followed by half-log dilutions, all in 0.5% DMSO. Each test plate contained variouse controls, induction positive controls (1mM phenobarbital), cytotoxicity positive controls ([…] aflatoxin B1), vehicle controls (0.5% DMSO), and total lysis controls (0.5% DMSO). Cell morphology images were taken using an Essen IncuCyte FLR automated microscope, with six 96-well plates imaged in about 24 minutes. Images were captured and exported and JPEG files. Spent culture media was transfered to black-well plates for the LDH assay, and remaining media was sorted at -80 C for later use. Cells were treated with RLT buffer and frozen until shipped for gene expression analysis. Total RNA was isolated from the cell suspension in 75 uL of Buffer RLT (Qiagen, Germantown, MD 20874) by Quintiles/Expression Analysis (Durham, NC) using a custom isolation procedure. Total RNA from each plate well was transferred to a preamplification plate. Fluidigm's 96.96 Dynamic ArrayTM (Fluidigm, Amsterdam, the Netherlands) technology was used for gene expression analyses by quantitative reverse transcription polymerase chain reaction (qRT-PCR, performed by Quintiles/Expression Analysis, Durham, NC)89. […]

A word on the AC50: it is the midpoint of the concentration-response curve, whichever way the signal moves.

Calls of active or inactive are those of the source. How the source made its calls: active means hit-call score of the fitted dose curve at least 0.9, where 1 is the maximum; inactive means score below 0.9.

Chain of Nuclear factor NF-kappa-B p105 subunit (Homo sapiens) (P19838 whole entry, looked up): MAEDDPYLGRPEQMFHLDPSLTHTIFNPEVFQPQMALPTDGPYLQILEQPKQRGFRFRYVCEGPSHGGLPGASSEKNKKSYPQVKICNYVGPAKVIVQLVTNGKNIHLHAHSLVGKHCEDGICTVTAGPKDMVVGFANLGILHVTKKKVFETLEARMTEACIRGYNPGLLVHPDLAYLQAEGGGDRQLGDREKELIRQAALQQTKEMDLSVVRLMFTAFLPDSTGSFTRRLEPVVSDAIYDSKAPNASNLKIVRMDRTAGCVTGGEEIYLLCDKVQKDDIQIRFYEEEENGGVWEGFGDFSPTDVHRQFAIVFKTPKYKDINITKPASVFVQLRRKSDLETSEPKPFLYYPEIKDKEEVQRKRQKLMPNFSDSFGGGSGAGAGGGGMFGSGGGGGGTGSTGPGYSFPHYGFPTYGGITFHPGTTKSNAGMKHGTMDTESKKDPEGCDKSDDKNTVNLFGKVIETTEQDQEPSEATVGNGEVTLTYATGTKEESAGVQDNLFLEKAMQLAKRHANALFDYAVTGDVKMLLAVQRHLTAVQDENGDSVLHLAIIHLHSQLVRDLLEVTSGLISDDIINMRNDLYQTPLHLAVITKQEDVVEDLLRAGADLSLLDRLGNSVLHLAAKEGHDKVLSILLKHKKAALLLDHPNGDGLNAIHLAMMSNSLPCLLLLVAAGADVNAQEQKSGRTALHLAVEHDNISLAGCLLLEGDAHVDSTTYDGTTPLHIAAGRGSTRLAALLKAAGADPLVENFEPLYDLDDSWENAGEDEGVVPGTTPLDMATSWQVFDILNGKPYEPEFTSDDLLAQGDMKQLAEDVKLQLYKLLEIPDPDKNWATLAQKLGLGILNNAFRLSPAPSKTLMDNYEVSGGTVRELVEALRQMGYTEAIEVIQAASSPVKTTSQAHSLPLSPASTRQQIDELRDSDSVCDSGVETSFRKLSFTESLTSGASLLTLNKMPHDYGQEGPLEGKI

As for `CCCCC(CC)C(=O)O` (centres undefined), the outcome was “inactive” in [1]; “inactive” in [2]; “inactive” with MYC, MYC (gene 4609); “inactive” in assay [3]; “inactive” in assay [4]; “inactive” in assay [5]. The compound was classed as inactive in assay [6], in [7] and in assay [8].
`Cc1[nH]nc2c1N=C(c1ccccc1Cl)c1cc([N+](=O)[O-])ccc1N2`: the AC50 was 13 µM (active) in assay [1]; 5.91 µM (active) in assay [2]; 82 µM (active) in the assay with MYC, MYC (gene 4609); 3.67 µM (active) in assay [3]; 5.69 µM (active) in assay [6]; 0.37 µM (active) in assay [7]. Further, the compound was classed as inactive in assay [4], in [5] and in assay [8].
In the case of `O=C1NS(=O)(=O)c2ccccc21`, the outcome in assay [1] was “inactive”; in [2] it was “inactive”; with MYC, MYC (gene 4609), “inactive”; in [3], “inactive”; in assay [4], “inactive”; in assay [5], “inactive”. For the same compound, the call in assay [6], in assay [7] and in assay [8] was inactive.
As for `CCCCC=O`, the outcome in [1] is “inactive”; in [2], “inactive”; in the assay with MYC, MYC (gene 4609), “inactive”; in assay [3], “inactive”; in assay [9], “inactive”; in assay [4] it was “inactive”. The compound was called inactive in [5], in [6], in [7] and in assay [8].
Take `CCC(C)c1ccccc1O` (centres undefined): the outcome in assay [1] was “inactive”; in [2], “inactive”; in the assay with MYC, MYC (gene 4609), “inactive”; in [3], “inactive”; in [9], “inactive”; in assay [4], “inactive”. The outcome in assay [5], in assay [6], in [7] and in assay [8] was inactive.
Turning to `CN(C)CCOC(c1ccccc1)c1ccccc1`, the concentration at half-maximal activity (AC50) in [1] is 50 µM (active). Further, the outcome in [2] is “inactive”; in the assay with MYC, MYC (gene 4609), “inactive”; in assay [3], “inactive”; in [4], “inactive”; in assay [5], “inactive”; in assay [6], “inactive”. Besides, the compound was called inactive in assay [7] and in assay [8].
For the compound `CC(=O)Nc1ccc(O)cc1`, the outcome in [1] was “inactive”; in assay [2], “inactive”; with MYC, MYC (gene 4609) it was “inactive”; in assay [3], “inactive”; in [4] it was “inactive”; in assay [5], “inactive”. The compound was classed as inactive in assay [6], in [7] and in assay [8].
For `O=C(c1ccccc1)c1ccccc1`, the outcome in assay [1] was “inactive”; in assay [2], “inactive”; with MYC, MYC (gene 4609), “inactive”; in [3], “inactive”; in assay [4] it was “inactive”; in assay [5] it was “inactive”. Moreover, the outcome in assay [6], in [7] and in assay [8] was inactive.

The record behind these values is PubChem BioAssay (EPA / NIEHS).
